# Data from article PMC7862700, “An all-to-all approach to the identification of sequence-specific readers for epigenetic DNA modifications on cytosine”.
# Experiments:
# Assay in all cases: DAPPL (digital affinity profiling via proximity ligation, sequencing); 10 mM Tris-HCl pH 7.5, 50 mM NaCl, 1 mM DTT, 4% glycerol, room temperature, 30 min; GST-TFs on glutathione beads, 16-mer random dsDNA library, 0.1% formaldehyde crosslink after washing; high values mean tight binding
# Details in all cases: protein: recombinant; tags: N-terminal GST; dsDNA, one strand shown
# FLI1 = target: T1, FLI1 (Homo sapiens, UniProt Q01543 1-452)
# T1 sequence: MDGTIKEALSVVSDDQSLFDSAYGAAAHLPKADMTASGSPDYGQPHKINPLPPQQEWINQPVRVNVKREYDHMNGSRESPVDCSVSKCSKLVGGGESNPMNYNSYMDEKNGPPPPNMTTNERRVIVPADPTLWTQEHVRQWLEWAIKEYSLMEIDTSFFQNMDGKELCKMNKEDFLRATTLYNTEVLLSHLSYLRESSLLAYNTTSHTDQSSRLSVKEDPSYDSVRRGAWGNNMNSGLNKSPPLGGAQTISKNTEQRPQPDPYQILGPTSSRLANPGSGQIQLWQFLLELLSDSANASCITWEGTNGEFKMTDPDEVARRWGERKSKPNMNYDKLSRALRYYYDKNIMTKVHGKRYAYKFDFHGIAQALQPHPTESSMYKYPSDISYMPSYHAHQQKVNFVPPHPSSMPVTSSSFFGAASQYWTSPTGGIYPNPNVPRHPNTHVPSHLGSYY
# In short: (§1)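 Pools of DNA-barcoded human transcription factors, expressed in yeast as GST fusions on glutathione beads and combined with a tag-only sample, were incubated with 200 nmole of a 16-mer random double-stranded DNA library. Incubation took 30 min at room temperature in Tris/NaCl/DTT/glycerol buffer and was followed by washing, 0.1% formaldehyde crosslinking, proximity ligation (BsaI/T4 ligase, 1 h, 37 °C), PCR amplification and sequencing on an Illumina NextSeq500. Binding signal is the ratio of a hexamer's read frequency for a factor to its frequency for the tag-only sample.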
# ELK1 = target: T2, ELK1 (Homo sapiens, UniProt P19419 1-428)
# T2 sequence: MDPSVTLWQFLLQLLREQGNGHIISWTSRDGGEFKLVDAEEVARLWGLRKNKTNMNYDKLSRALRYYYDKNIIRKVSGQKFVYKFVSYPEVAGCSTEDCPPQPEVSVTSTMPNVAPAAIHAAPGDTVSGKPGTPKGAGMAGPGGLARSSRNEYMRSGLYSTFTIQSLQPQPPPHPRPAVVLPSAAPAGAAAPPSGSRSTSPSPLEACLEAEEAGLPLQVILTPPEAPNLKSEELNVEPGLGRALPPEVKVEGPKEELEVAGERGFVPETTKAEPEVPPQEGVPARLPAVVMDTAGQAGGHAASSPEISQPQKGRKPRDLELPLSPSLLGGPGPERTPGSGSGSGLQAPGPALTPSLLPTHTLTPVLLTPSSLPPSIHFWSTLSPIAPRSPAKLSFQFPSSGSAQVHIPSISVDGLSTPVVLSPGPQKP
# In short: as §1
# GABPA = target: T3, GABPA (Homo sapiens, UniProt Q06546 1-454)
# T3 sequence: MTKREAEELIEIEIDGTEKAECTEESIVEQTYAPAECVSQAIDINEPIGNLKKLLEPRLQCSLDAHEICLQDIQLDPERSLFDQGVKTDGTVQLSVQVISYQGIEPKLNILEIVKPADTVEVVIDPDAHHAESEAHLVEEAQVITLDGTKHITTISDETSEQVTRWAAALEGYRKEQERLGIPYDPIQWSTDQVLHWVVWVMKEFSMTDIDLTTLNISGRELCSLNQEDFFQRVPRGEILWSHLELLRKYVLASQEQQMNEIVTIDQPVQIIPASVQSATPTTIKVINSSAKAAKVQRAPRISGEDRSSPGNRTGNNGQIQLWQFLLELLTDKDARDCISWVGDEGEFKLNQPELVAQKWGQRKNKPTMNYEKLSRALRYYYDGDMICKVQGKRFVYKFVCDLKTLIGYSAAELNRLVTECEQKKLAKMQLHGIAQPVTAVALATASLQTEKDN
# In short: as §1
# ERG = target: T4, ERG (Homo sapiens, UniProt P11308 1-479)
# T4 sequence: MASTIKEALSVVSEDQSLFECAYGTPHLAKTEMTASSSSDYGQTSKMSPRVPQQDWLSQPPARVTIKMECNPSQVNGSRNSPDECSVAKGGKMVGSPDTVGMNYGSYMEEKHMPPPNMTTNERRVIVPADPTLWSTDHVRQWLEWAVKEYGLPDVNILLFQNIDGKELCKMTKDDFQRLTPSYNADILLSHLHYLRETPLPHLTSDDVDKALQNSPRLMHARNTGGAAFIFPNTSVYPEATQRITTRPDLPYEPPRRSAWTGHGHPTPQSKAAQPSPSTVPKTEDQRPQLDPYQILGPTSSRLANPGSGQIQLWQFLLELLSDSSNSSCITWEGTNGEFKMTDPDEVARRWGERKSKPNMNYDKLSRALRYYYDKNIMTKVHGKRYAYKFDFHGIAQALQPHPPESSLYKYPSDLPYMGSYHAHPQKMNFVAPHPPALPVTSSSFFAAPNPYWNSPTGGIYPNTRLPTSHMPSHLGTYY
# In short: as §1
# ELF1 = ELF1 (Homo sapiens, UniProt P32519 1-619)
# In short: as §1
# EHF = target: T5, EHF (Homo sapiens, UniProt Q9NZC4 1-300)
# T5 sequence: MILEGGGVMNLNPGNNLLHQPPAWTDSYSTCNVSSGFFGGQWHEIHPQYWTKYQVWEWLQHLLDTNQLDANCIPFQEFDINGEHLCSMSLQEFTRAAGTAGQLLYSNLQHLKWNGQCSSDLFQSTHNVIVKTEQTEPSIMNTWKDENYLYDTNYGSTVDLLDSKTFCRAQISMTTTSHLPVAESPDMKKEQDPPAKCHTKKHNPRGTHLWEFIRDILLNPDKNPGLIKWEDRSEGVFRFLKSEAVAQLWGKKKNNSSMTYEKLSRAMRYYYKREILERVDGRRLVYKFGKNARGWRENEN
# In short: as §1
# SPI1 = SPI1 (Homo sapiens, UniProt P17947 1-270)
# In short: as §1
# SPIB = SPIB (Homo sapiens, UniProt Q01892 1-262)
# In short: as §1
# ELK3 = target: T6, ELK3 (Homo sapiens, UniProt P41970 1-407)
# T6 sequence: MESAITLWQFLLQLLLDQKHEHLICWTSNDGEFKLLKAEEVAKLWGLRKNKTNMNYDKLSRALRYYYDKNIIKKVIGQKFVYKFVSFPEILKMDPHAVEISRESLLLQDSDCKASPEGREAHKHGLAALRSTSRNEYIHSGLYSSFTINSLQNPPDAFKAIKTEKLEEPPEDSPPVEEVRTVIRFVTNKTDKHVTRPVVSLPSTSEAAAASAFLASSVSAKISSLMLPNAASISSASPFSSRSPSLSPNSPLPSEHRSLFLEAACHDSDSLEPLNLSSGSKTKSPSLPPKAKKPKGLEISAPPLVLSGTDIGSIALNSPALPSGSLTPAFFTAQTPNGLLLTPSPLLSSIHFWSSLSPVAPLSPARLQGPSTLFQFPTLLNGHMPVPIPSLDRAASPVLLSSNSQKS
# In short: as §1
# Sequence of ELF1 (P32519 whole entry): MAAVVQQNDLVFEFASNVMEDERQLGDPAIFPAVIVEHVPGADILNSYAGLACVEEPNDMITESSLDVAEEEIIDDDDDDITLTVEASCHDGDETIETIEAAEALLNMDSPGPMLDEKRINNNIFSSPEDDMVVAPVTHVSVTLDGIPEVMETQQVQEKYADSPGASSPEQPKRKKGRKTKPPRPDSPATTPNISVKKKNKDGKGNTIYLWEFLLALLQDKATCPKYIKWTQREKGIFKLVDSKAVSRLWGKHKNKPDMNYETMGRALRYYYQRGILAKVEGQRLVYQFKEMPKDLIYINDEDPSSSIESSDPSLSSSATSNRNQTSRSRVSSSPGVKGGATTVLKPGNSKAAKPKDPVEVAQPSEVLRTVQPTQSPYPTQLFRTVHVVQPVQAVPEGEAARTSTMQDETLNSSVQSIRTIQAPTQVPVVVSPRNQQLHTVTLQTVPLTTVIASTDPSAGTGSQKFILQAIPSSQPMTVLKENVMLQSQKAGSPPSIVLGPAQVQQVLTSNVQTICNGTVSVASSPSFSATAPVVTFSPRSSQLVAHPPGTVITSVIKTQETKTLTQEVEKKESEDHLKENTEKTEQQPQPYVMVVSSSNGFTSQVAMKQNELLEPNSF
# Sequence of SPIB (Q01892 whole entry): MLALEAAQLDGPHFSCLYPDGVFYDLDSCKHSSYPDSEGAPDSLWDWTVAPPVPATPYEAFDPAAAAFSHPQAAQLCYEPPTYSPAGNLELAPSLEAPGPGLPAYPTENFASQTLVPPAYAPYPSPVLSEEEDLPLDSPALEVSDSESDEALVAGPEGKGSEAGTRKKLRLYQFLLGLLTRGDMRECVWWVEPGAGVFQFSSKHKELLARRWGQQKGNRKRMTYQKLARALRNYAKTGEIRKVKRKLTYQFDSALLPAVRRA
sequence,measurement,setting,value
GCTCGC,binding signal,FLI1,"1.39 fold enrichment (6-mer frequency, TF over GST control)"
same,binding signal,ELK1,"1.29 fold enrichment (6-mer frequency, TF over GST control)"
same,binding signal,GABPA,"1.41 fold enrichment (6-mer frequency, TF over GST control)"
same,binding signal,ERG,"1.29 fold enrichment (6-mer frequency, TF over GST control)"
same,binding signal,ELF1,"1.42 fold enrichment (6-mer frequency, TF over GST control)"
same,binding signal,EHF,"1.27 fold enrichment (6-mer frequency, TF over GST control)"
same,binding signal,SPI1,"1.29 fold enrichment (6-mer frequency, TF over GST control)"
same,binding signal,SPIB,"1.42 fold enrichment (6-mer frequency, TF over GST control)"
same,binding signal,ELK3,"1.38 fold enrichment (6-mer frequency, TF over GST control)"
